Screening data from PubChem BioAssay.
LmPK inhibitor: qHTS Assay for Inhibitors of Leishmania Mexicana Pyruvate Kinase (LmPK); Q27686; purified LmPK, Kinase-Glo ATP luminescence, 1 h; Potency, µM (highest dose often 57.5 µM), without a hit: at the highest dose activity change, negative = inhibition, usual class: inhibitors; 290,000 compounds, 0.37% hits; AID 1721, 2009; also: potency is read from the fitted curve at half-maximal effect; % is scaled to controls: 0 for no effect and ±100 for the full control effect
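Screened at intermediate enzyme activity to detect both inhibitors and activators: LmPK at 0.1 nM, with a 0.5 nM enzyme column as activation reference. PEP 0.5 mM, ADP 0.1 mM; ATP detected by luminescence after 1 h.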
Tb PYK inh: qHTS of Trypanosoma Brucei Inhibitors | pyruvate kinase (Trypanosoma brucei), Q57TT1 | TbPYK enzyme, Kinase-Glo Plus ATP luminescence, 45 min | Potency, µM (top dose mostly 76.8 µM), for the others: at the highest dose activity, negative = inhibition, most hits filed as inhibitors | 410,000 compounds, 0.12% hits | AID 624173, 2012; also: potency is read from the fitted curve at half-maximal effect; % is scaled to controls: 0 for no effect and ±100 for the full control effect; nearly all actives have a fitted effect of over 50% in size
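Quantitative HTS: titrated library compounds versus trypanosomal pyruvate kinase in TEA buffer (pH 7.2) containing KCl, MgCl2, BSA and Tween-20. Reactions were initiated with ADP, 130 uM final. Kinase-Glo Plus luminescence was read after 45 min at RT.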
Sm TGR block: qHTS Assay for the Inhibitors of Schistosoma Mansoni Peroxiredoxins; Schistosoma mansoni thioredoxin glutathione reductase (TGR), Q962Y6; purified TGR, DTNB reduction, TNB absorbance 405 nm; Potency, µM (highest dose often 114 µM), without a hit: at the top dose activity change, negative = inhibition, most hits filed as inhibitors; 360,000 compounds, 3% hits; AID 485364, 2010; also: potency is read from the fitted curve at half-maximal effect; % is scaled to controls: 0 for no effect and ±100 for the full control effect; nearly all actives have a fitted effect of over 60% in size
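Kinetic colorimetric format: TGR-catalysed, NADPH-driven DTNB reduction monitored via TNB absorbance. Enzyme dispensed at 20 nM; compound exposure 15 min at room temperature before reaction start.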
Shiga toxin inh: A qHTS for Small Molecule Inhibitors of Shiga Toxin; Vero cells, Shiga toxin protein synthesis inhibition reporter; inhibition, % at 38.7 µM; 290,000 compounds, 9.2% hits; in the data active = inhibition mostly above about 28%, no sharp cut-off; inactive = mostly below about 43%; also: 0% is about no effect
CHX counter: Cycloheximide Counterscreen for Small Molecule Inhibitors of Shiga Toxin; max response, %; 300,000 compounds, 12% hits; AID 2314, 2010; cell reporter, cycloheximide protein synthesis inhibition counterscreen; in the data active = max response mostly above about 13%, no sharp cut-off; inactive = mostly below about 14%; also: read at 38.3 µM for the half of the compounds with a filed dose; 0% is about no effect
Giardia FBPA inh: qHTS Assay for Inhibitors of Fructose-1,6-bisphosphate Aldolase from Giardia Lamblia; A8B2U2; purified Giardia FBPA; Potency, µM (top dose mostly 59.6 µM), for the others: at the highest dose activity, negative = inhibition, usual class: inhibitors; 290,000 compounds, 0.71% hits; also: potency is read from the fitted curve at half-maximal effect; % is scaled to controls: 0 for no effect and ±100 for the full control effect; nearly all actives have a fitted effect of over 55% in size
Target sequence (A8B2U2 whole entry, looked up): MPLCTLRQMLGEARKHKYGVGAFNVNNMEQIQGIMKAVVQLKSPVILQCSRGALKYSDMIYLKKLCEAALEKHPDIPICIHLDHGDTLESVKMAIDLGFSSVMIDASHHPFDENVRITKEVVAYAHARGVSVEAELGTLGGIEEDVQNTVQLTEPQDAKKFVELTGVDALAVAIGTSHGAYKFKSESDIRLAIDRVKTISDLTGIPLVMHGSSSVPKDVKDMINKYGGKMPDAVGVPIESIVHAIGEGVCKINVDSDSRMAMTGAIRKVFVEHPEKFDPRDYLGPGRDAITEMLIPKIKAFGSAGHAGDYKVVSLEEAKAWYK
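Giardia FBPA (40 nM reagent) was preincubated 10 min at RT with compound (up to 57.5 uM final), then substrate plus GAPDH/TPI/NAD/arsenate coupling system with diaphorase/resazurin was added; resorufin fluorescence (525/598 nm) was read after 20 min.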
* = called active by the depositor; u = inconclusive; x = no result shown; + = active, no number; [ ] = dose if it differs, or a comment. This is one part of a sample in which hits are shown more often than they occur. Unless noted, calls follow the shape of the dose curve; as a rule, active = well fitted curve in the direction sought with a large enough effect; inconclusive = small, poorly fitted or top-dose-only effect, or another doubt; inactive = no such curve, though single readings can be large; an effect the other way counts as inactive or inconclusive.

SMILES	LmPK inhibitor	Tb PYK inh	Sm TGR block	Shiga toxin inh	CHX counter	Giardia FBPA inh
O=C(O)c1ccc(-n2cc(-c3cc4ccccc4oc3=O)[nH]c2=S)cc1	u	u	u	64*	32*	-21%
CC(C)(C)C(=O)Nc1ccc(/C=C/C(=O)c2ccco2)cc1	1%	-15%	u	x	25*	9%
COCC1CCN(C(=O)c2ccc3oc(CCc4ccccc4)nc3c2)C1 (stereo not drawn)	x	-11%	x	x	x	x
CCNC(=O)CC1C(=O)N(c2cccc(OC)c2)C(=O)N1Cc1ccc(OC)c(OC)c1 (stereo not drawn)	x	-3%	-8%	x	x	x
O=C(NCc1ccccc1)C1CCCN(C(=O)Nc2ccccc2)C1 (stereo not drawn)	-6%	10%	u	53	11*	3%
Cc1ccnc(NC(=O)C2COc3ccccc3O2)c1 (stereo not drawn)	-14%	1%	4%	56*	65*	1%
COc1cccc(C(=O)Nc2ccc(NC(=O)C3CC3)cn2)c1	u	-19%	-20%	70*	29*	-1%
CC(C)(C)C(=O)OC/C(N)=N/OC(=O)c1ccc(Cl)c(Cl)c1	7%	-1%	15%	29	20*	0%
O=Cc1ccc(N2CCCC2)o1	-1%	9%	2%	9	-2	2%
Cc1ccc(NC(=O)c2ccc3nc(N4CCOCC4)sc3c2)c(Cl)c1	-5%	-20%	-12%	4	16*	-4%
CCN(C[C@H]1N[C@@](CC)(C(=O)OC)[C@H]2C(=O)N(C)C(=O)[C@@H]12)C(=O)Nc1ccc(C)cc1	x	1%	x	x	x	x
CC(Cn1cncn1)NC(=O)c1cc(COc2cccc(C(F)(F)F)c2)on1 (stereo not drawn)	-3%	-8%	-2%	23	18	x
CC[C@H]1C2=C3C(CC[C@H]4C(OCc5ccc(F)cc5C(F)(F)F)OC[C@](C)([C@@H]34)N(C(=O)OC(C)(C)C)C2)C(COC)C1COC (stereo partly drawn)	x	x	x	x	x	2%
Cc1ccc(-c2nc3ccccc3s2)cc1NC(=O)c1ccc2c(c1)OCO2	3%	-6%	-23%	24	6	0%
O=C(Nc1ccc(F)cc1)c1ccc2[nH]c(=O)c(=O)[nH]c2c1	0%	0%	-9%	6	1	-20%
CN1CCc2c(sc(NC(=O)c3cc4cc([N+](=O)[O-])ccc4s3)c2C(N)=O)C1	0%	x	-22%	-31	-10	-12%
COC(=O)C(C)n1cnc2c(nnn2-c2ccc(C)cc2)c1=O (stereo not drawn)	-7%	1%	0%	19*	13*	13%
CCCCN(CCCC)CCCNC(=O)c1ccc2nc(N3CCCCC3)sc2c1	x	-9%	28µM*	x	x	x
Cn1c(-c2ccccc2)cnc1SCC(=O)NCc1ccco1	0%	3%	40µM*	6	5	-1%
CC1(C)Cc2nc3sc(C(=O)NCCCO)c(N)c3cc2CO1	-7%	-3%	-9%	91*	29*	-9%
CCSc1nnc(NC(=O)c2c(C)noc2C)s1	-8%	2%	14%	18	16*	-25%
O=C(/C=C/c1ccc(S(=O)(=O)N2CCOCC2)cc1)NC(CO)C(O)c1ccc([N+](=O)[O-])cc1 (stereo not drawn)	x	4%	x	x	x	x
CCCCN(C)C(=O)c1ccc2c(c1)N(Cc1cccc(Cl)c1)C(=O)c1ccccc1S2=O (stereo not drawn)	x	-1%	6%	x	x	x
O=C(CSc1ncc(-c2ccccc2)[nH]1)Nc1cccc(Br)c1	x	0%	6%	x	x	x
CN(C)CCCNc1oc(/C=C/c2ccc(F)cc2)nc1C#N	x	3%	1%	x	x	x
CCN(C(=O)CSc1nc2ccccc2n1CC(=O)Nc1ccccc1C)c1ccccc1	x	1%	-6%	x	x	x
O=[N+]([O-])c1ccc(/C=N/N=C/c2ccc([N+](=O)[O-])o2)o1	6%	2%	10µM*	6	10	u
CC1CCN(C(=O)c2cc3c(ccc4ccccc43)o2)CC1	-12%	1%	6%	77*	20*	x
